From PubChem BioAssay
Most compounds without a hit are left out; they make up all but 9.6% or so of the library.
Insulin prom up: MIN6 insulin promoter up-regulation; MIN6 insulin promoter-GFP reporter, high-content imaging; active compounds read high; z-score at 5 µM; 0.3% of 190,000 active; AID 1625;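 active means z-score above 3 at 5 µM with at least 500 cells counted in the well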
Insulin prom inh: TRM-6 insulin promoter activity inhibition. 0.9% of 130,000 active. TRM-6 cells (human fetal islet line), insulin promoter-eGFP reporter, imaging; reporter expression induced with tamoxifen. inhibition, % at 2 µM;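 active means inhibition above the mean plus 3 SD, with well images judged a real hit on visual review, cut at about 60% in these data, passing the limit was not always enough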
Autophagy HCS: alters autophagy in cells | MEF GFP-LC3 puncta imaging; test concentration mostly 10 µM | 0.98% of 190,000 active | calls only at 10 µM (by protocol);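 active means percentage of spot-positive cells more than 3 SD above its plate mean, without a fluorescence outlier flag or 80% toxicity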;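 further: spot-positive cell cutoff set from DMSO-treated cells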
HCT116 bCat-KO: beta-catenin-lacking colon tumor cell growth suppression; HCT116 beta-catenin knockout viability, CellTiter-Glo, 60 h; active compounds read low; viability, % at 10 µM; 1.5% of 140,000 active; AID 818;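 active means viability at or under a set limit, the compound median less 4 SD, cut at about 6% in these data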;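 further: 0% = Hyamine 1622 control at 20 µM and 100% = untreated cell control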
Lmaj promast: reduces viability of Leishmania major promastigotes; resazurin fluorescence viability; inhibition, % at 10 µM; 9% of 200,000 active; in the data active means inhibition above about 50%;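 further: promastigotes grown with compound for 44 hours at 28 °C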
PTEN del growth: PTEN-deleted cell growth suppression. viability, % at 10 µM. 1.2% of 140,000 active. HCT116 PTEN-null viability, CellTiter-Glo, 60 h; active compounds read low;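 active means viability at or below a set limit, 4 SD under the median of all tested compounds, cut at about 3.7% in these data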;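 further: PTEN knockout HCT116 line with beta catenin targeted HCT116 as companion control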
Active calls of the source: *.

O=C(C1CCCN(S(=O)(=O)c2cccs2)C1)N1CCN(C2CCCCC2)CC1 (centres undefined) was read as Insulin prom up 0.61, Autophagy HCS inactive, HCT116 bCat-KO 94, Lmaj promast 83* and PTEN del growth 89.
`O=C(c1ccc([N+](=O)[O-])cc1)N1CCN(Cc2ccccc2)CC1` gave Insulin prom up -1.2, Insulin prom inh 14, Autophagy HCS inactive, HCT116 bCat-KO 91, Lmaj promast 13 and PTEN del growth 96.
Screening O=C(N/N=C\c1ccc(-c2ccc([N+](=O)[O-])cc2)o1)c1ccc2c(c1)OCO2 returned Insulin prom up 0.48, Insulin prom inh 3, Autophagy HCS active, HCT116 bCat-KO 98, Lmaj promast -2 and PTEN del growth 96.
Cc1ccc(CNC(=O)c2ccc([N+](=O)[O-])o2)cc1 was read as Insulin prom up 1.4, Autophagy HCS inactive, HCT116 bCat-KO 15, Lmaj promast 76* and PTEN del growth 21.
For CC(C)(C)n1nc2c(c1NC(=O)c1cccs1)CS(=O)C2 (centres undefined) the results were Insulin prom up -0.48, Insulin prom inh -330, Autophagy HCS inactive, HCT116 bCat-KO 95, Lmaj promast -6 and PTEN del growth 110.
COc1cccc(N/C(C)=C/C(=O)c2ccc(Br)cc2)c1 was read as Insulin prom up 0.15, Insulin prom inh 25, Autophagy HCS inactive, HCT116 bCat-KO 70, Lmaj promast -10 and PTEN del growth 70.
Screening CC(COc1cccc2ccccc12)CN1CCN(C)CC1 (centres undefined) returned Insulin prom up -1.4, Insulin prom inh -104, Autophagy HCS inactive, HCT116 bCat-KO 47, Lmaj promast 83* and PTEN del growth 61.
For Cc1cccc(/C=C\c2nc3ccccc3c(=O)[nH]2)c1 the results were Insulin prom up -0.22, Insulin prom inh 21, Autophagy HCS inactive, HCT116 bCat-KO 25, Lmaj promast 6 and PTEN del growth 24.
For O=[N+]([O-])c1ccc(N/N=C/c2ccc(OCc3cccc4ccccc34)cc2)nc1 the results were Insulin prom inh -145, Autophagy HCS active and Lmaj promast 4.
CCCCn1c(NC(=O)c2ccccc2)c(C#N)c2nc3ccccc3nc21 was read as Insulin prom up 2.9, Autophagy HCS inactive, HCT116 bCat-KO 51, Lmaj promast 97* and PTEN del growth 38.
Screening Cc1nnc(SCC(=O)Nc2cccc(S(=O)(=O)NC3=NCCCCC3)c2)n1Cc1ccccc1 returned Insulin prom up -0.87, Insulin prom inh -33, Autophagy HCS inactive and Lmaj promast -3.
`Cc1cc(C(=O)CSc2cccc[n+]2[O-])c(C)n1-c1ccc(Br)cc1` gave Insulin prom up -0.88, Autophagy HCS inactive and Lmaj promast 95*.
Screening Cc1ccc(Nc2nc(N)nc(CN3CCN(Cc4ccc5c(c4)OCO5)CC3)n2)cc1Cl returned Insulin prom up -2.1, Autophagy HCS active, HCT116 bCat-KO 0.9*, Lmaj promast 70* and PTEN del growth 1.5*.
For COc1cc(/C(C)=N/NC(=O)CSc2nncn2C)ccc1OCc1ccccc1Cl the results were Insulin prom up -0.16, Insulin prom inh 11, Autophagy HCS inactive, HCT116 bCat-KO 92, Lmaj promast 73* and PTEN del growth 93.
Cc1ccc(-c2csc(=S)[nH]2)cc1 was read as Insulin prom up -0.93, Insulin prom inh 40, Autophagy HCS inactive and Lmaj promast 25.
`Cc1ccc(NC(=O)c2c(O)c3ccccc3n(C)c2=O)nc1` gave Insulin prom up 0.2, Insulin prom inh 30, Autophagy HCS inactive, HCT116 bCat-KO 77, Lmaj promast 71* and PTEN del growth 60.
For Cc1ccc2nc3c(cc(C#N)c(=O)n3CCN3CCOCC3)c(=O)n2c1 the results were Insulin prom up -0.43.
`Cc1[nH][nH]c(=O)c1C(c1c(C)[nH][nH]c1=O)c1cn(Cc2ccc(F)cc2)c2ccccc12` gave Insulin prom up 0.18, Insulin prom inh -8, Autophagy HCS inactive, HCT116 bCat-KO 46, Lmaj promast 99* and PTEN del growth 30.
Screening Fc1ccc(C2=Nn3c(nnc3-c3n[nH]c4c3CCC4)SC2)cc1 returned Insulin prom up -0.17, Autophagy HCS inactive, HCT116 bCat-KO 37, Lmaj promast 51* and PTEN del growth 46.
`CCn1ccc(C(=O)NC2C(=O)N3C(C(=O)O)=C(C)CSC23)n1` (centres undefined) gave Insulin prom inh 25, Autophagy HCS inactive, HCT116 bCat-KO 101, Lmaj promast 4 and PTEN del growth 103.
